In PubChem BioAssay:
Results filed as inconclusive are left out. The source made the active and inactive calls.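 Rule for the calls, unless noted: active = GFP response above 150% of the DMSO level; inconclusive = fewer than 70 events counted for a yeast strain; inactive = the rest.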

Legend:
[1] = yeast TOR pathway RPL19A-GFP modulators, primary screen, cell-based, S. cerevisiae, multiplex flow cytometry (AID 1862; in the data active = percent of DMSO control GFP below about 86%;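 note: lower values mimic rapamycin by blocking the RPL19A rise seen in DMSO cells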); conditions: S. cerevisiae RPL19A-GFP strain, flow cytometry fluorescence, 3 h; at 10 µM; stronger effect = lower value
[2] = modulators of MEP2-GFP levels in yeast, primary screen, S. cerevisiae, multiplex flow cytometry (AID 1867;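 active = GFP response, as percent of the DMSO control, above the screen-wide mean plus 3 SD, about 139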;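 note: median GFP channel fluorescence of barcode-gated MEP2-GFP cells measured by flow cytometry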); conditions: S. cerevisiae MEP2-GFP strain, 3 h, at 10 µM, stronger effect = higher value, 100% means same as DMSO wells
[3] = modulators of CIT2-GFP expression in yeast, primary screen, S. cerevisiae, GFP fusion, multiplex flow cytometry (AID 1870;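 active = percent response above a set limit, the screen-wide mean plus 3 SD, cut at about 130% in these data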;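 note: barcoded CIT2-GFP strain pooled with four other GFP strains with rapamycin as positive control; median GFP fluorescence per well over plate mean of DMSO wells so 100% = DMSO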); conditions: 3 h, at 10 µM, stronger effect = higher value
[4] = modulators of LAP4-GFP expression in yeast, primary screen, S. cerevisiae, multiplex flow cytometry (AID 1873;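 active = GFP signal, as percent of the solvent control, above the screen mean plus 3 SD, about 149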); conditions: 3 h, at 10 µM, stronger effect = higher value
[5] = modulators of AGP1-GFP expression in yeast TOR pathway, primary screen, cell-based, multiplex flow cytometry, S. cerevisiae (AID 1887;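 active = GFP signal above the screen-wide mean plus 3 SD, that is over about 124.5% of the solvent control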;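 note: AGP1-GFP fusion strain of S. cerevisiae within a five-strain barcoded multiplex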); conditions: 3 h, at 10 µM, stronger effect = higher value
[6] = RPL19A-GFP modulators, yeast TOR pathway, confirmation, cell-based, S. cerevisiae, flow cytometry, cherry picks, mother/daughter gates (AID 2270;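 active = GFP response below 50% of the DMSO control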); conditions: S. cerevisiae RPL19A-GFP strain, 3 h, at 10 µM, stronger effect = lower value, 100 = same GFP as DMSO wells
[7] = LAP4-GFP expression modulators in yeast, confirmation, cell-based, cherry picks, flow cytometry, mother/daughter gates (AID 2271;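 active = GFP response above 150% of the DMSO control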;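 note: ratio of sample to DMSO plate mean so 100% equals DMSO level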); conditions: S. cerevisiae LAP4-GFP strain, 3 h, at 10 µM, stronger effect = higher value, 100 means same as DMSO control
[8] = modulators of MEP2-GFP levels in yeast, confirmation, S. cerevisiae, flow cytometry GFP, cherry picks (AID 2272;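 active = GFP response above 150% of the DMSO control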;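 note: ratio of well signal to plate DMSO mean so 100% equals DMSO level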); conditions: S. cerevisiae MEP2-GFP strain, 3 h, at 10 µM, stronger effect = higher value
[9] = AGP1-GFP expression modulators, hit retest, confirmation, cell-based, flow cytometry, S. cerevisiae, cherry picks (AID 2273);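 note: median GFP channel fluorescence over the whole cell population gate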; conditions: S. cerevisiae AGP1-GFP strain, 3 h, at 10 µM
[10] = modulators of CIT2-GFP expression in yeast, confirmation, S. cerevisiae, GFP fusion, cherry picks, mother/daughter gates (AID 2274); conditions: S. cerevisiae CIT2-GFP strain, flow cytometry, 3 h, at 10 µM, stronger effect = higher value
[11] = inhibitors of CD8+ T cell-vesicle binding, pilot screen, LFA-1/ICAM-1 modulator project, MLPCN validation set, flow cytometry (AID 2523;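 active = response below a set limit, under 55% cells CD8-positive and vesicle-bound, and CD8 cells' 90th-percentile brightness under 279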;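 for vesicle binding response: mean PE anti-B7-1 fluorescence of CD8+ cells relative to row control; 100% = QL9-loaded vesicles with DMSO vehicle in the same plate row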); conditions: 2C mouse CD8+ T cells, at 7 µM, stronger effect = lower value; double positive events: measured here: CD8+/vesicle+ event percentage
[12] = molecular target: Integrin beta-1 (Homo sapiens) + Integrin alpha-4 (Homo sapiens) (UniProt P13612+P05556); assay: inhibition of HUTS-21 binding to VLA-4, pilot screen, VLA-4 allosteric modulator project, U937 cells, HUTS-21 mAb, flow cytometry, validation set (AID 2674;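 active = inhibition above 50%, about 3 SD of the validation set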;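 note: antibody binding induced by the VLA-4 ligand LDV present at three times its Kd; 0% = LDV ligand with antibody and no compound and 100% = antibody without LDV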); conditions: HUTS-21 LIBS mAb binding, at 6.7 µM, stronger effect = higher value, binding induced by LDV ligand
[13] = superoxide lowering in aged yeast cells, pilot screen, validation compound set (AID 2706;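 active = superoxide response below 65% of plate, a cut near 3 SD across the whole screen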;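 note: yeast exposed to compound for one week at 30 degrees C before staining; 100% = mean of all compound wells on the same plate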); conditions: S. cerevisiae aging, superoxide DHE fluorescence; at 10 µM; stronger effect = lower value
[14] = molecular target: Beta-adrenergic receptor kinase 1 (Homo sapiens) (UniProt P25098); assay: GRK2 binders displacing RNA aptamer, biochemical, validation, human GRK2, bead flow cytometry (AID 488806;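 active = aptamer binding inhibition above 30%, about 3 SD of noise from non-fluorescent compounds; inactive = inhibition at or below 30%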); conditions: bead-bound GRK2, FAM-aptamer displacement, at 10 µM, stronger effect = higher value
[15] = molecular target: Beta-2 adrenergic receptor (Homo sapiens) (UniProt P07550); assay: beta2AR agonists driving receptor internalization, pilot screen, cell-based, FAP fluorogen, flow cytometry, validation set (AID 504459;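 active = percent response above 42, roughly 3 SD of non-fluorescent test compounds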;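 note: agonist-driven loss of surface beta2AR via internalization measured by FAP dye flow cytometry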); conditions: Am2.2-beta2AR cells, FAP surface receptor flow cytometry; at 10 µM; stronger effect = higher value
[16] = molecular target: AP-2 complex subunit beta (Homo sapiens) (UniProt P63010); assay: inhibitors of arrestin peptide binding to AP2, pilot screen, biochemical, validation set, GST-AP2 beads, flow cytometry (AID 504541;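 active = inhibition above 54%, about 3 SD of non-fluorescent compounds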;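 note: AP2 carries R879A mutation and is captured from E. coli lysate; bead-bound FITC arrestin peptide fluorescence measuring arrestin peptide binding to AP2; 0% = DMSO wells and 100% = excess unlabeled arrestin peptide control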); conditions: FITC arrestin peptide, at 10 µM, stronger effect = higher value, AP2 beta2 appendage fragment, R879A mutant
[17] = yeast V-ATPase proton transport modulators, S. cerevisiae, pHLuorin, HTS validation (AID 504600; in the data active = response above about 15%;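 note: plate controls were DMSO for no effect and reference compound for full effect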); conditions: S. cerevisiae pHLuorin cytosolic pH, at 10 µM, stronger effect = higher value
[18] = tested on: anti-desmoglein-3 scFv antibody binding to human DSG3; assay: inhibitors of anti-DSG3 scFv binding to DSG3, pilot screen, biochemical, validation compound set, bead-based, flow cytometry (AID 588368;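 active = binding below the plate cutoff, the plate median minus 3 SD, with a reading above zero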;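 note: signal is the median channel fluorescence of bead-bound GFP antibody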); conditions: Protein G beads, DSG3-Fc, scFv-GFP binding, at 10 µM, stronger effect = lower value
[19] = inhibitors of fungal efflux pumps CDR1, CDR2, MDR1, pilot screen, validation compound set, multiplex, phenotypic (AID 588506;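 active = efflux inhibition above 0.42, the validation set average plus 4 SD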;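 note: Nile Red retained in cells so higher fluorescence means more efflux inhibition; 0 = negative control wells and 1 = enniatin B 25 µM full block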); conditions: S. cerevisiae pump-expressing triplex, Nile Red efflux flow cytometry; at 10 µM; stronger effect = higher value; the pumps come from Candida albicans
[20] = molecular target: ATP-binding cassette sub-family B member 6 (Homo sapiens) (UniProt Q9NP58); assay: ABCB6 transporter inhibitors, pilot screen, K562-ABCB6 cells, flow cytometry, validation set (AID 588550;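 active = inhibition above the screen-wide mean plus 3 SD, about 51%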;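 note: 0% = DMSO wells and 100% = benzethonium chloride 70 µM positive control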); conditions: K562-ABCB6 porphyrin accumulation, 1 h, at 10 µM, stronger effect = higher value
[21] = promoters of myeloid differentiation in arrested cells, primary screen, cell-based, GFP/MAC1 double positive, flow cytometry, validation set (AID 588685;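 active = differentiation response of at least 50%, scaled between solvent and reference control, from cells with both markers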;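 note: compound exposure lasts four days before antibody staining and flow analysis; 0% = DMSO wells and 100% = 5 µM fulvestrant positive control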); conditions: ER-HoxA9 marrow cells, stronger effect = higher value, normalized: vehicle 0, fulvestrant 100
[22] = measured here: daughter cell gate
[23] = measured here: mother cell gate
[24] = measured here: daughter cell gate response
[25] = measured here: mother cell gate response

Sequence of Beta-adrenergic receptor kinase 1 (Homo sapiens) (P25098 whole entry, looked up): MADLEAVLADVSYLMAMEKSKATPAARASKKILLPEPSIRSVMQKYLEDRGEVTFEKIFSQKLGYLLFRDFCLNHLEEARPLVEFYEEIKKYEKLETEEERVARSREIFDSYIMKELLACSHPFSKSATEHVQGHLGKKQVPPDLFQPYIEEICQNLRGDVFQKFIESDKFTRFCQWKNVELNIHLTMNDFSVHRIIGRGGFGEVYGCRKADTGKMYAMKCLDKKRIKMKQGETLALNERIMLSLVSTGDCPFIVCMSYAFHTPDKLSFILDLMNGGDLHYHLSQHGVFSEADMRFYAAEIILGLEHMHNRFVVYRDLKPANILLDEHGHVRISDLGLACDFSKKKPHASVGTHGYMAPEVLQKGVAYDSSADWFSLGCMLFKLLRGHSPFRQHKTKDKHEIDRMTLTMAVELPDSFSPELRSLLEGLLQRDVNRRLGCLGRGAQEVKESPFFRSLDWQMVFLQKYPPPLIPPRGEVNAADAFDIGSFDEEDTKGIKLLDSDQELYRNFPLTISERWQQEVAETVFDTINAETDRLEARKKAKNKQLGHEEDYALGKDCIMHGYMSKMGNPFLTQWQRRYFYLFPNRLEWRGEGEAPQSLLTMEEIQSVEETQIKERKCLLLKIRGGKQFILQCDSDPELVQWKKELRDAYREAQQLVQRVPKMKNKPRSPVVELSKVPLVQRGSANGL
Sequence of ATP-binding cassette sub-family B member 6 (Homo sapiens) (Q9NP58 whole entry, looked up): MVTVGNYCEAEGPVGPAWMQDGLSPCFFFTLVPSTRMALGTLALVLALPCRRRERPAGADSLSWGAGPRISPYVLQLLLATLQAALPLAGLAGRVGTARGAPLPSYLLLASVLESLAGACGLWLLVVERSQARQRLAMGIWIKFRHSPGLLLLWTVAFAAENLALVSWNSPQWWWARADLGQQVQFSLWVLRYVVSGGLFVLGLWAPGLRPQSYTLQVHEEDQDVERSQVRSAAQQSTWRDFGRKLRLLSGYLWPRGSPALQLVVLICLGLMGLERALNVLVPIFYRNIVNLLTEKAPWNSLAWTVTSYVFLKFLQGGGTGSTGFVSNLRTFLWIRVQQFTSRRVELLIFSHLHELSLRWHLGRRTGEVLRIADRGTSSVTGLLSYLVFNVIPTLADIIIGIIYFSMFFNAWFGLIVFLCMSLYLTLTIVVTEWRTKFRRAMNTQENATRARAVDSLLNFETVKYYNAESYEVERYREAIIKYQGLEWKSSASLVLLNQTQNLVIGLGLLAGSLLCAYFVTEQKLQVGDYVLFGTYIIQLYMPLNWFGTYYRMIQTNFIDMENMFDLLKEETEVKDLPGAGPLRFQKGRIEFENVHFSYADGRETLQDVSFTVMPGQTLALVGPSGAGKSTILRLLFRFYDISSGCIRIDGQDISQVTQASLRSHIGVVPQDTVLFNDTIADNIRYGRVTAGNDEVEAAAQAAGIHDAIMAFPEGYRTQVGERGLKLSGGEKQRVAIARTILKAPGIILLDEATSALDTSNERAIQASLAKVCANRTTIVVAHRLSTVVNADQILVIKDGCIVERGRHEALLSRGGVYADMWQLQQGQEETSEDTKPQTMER
Sequence of Beta-2 adrenergic receptor (Homo sapiens) (P07550 whole entry, looked up): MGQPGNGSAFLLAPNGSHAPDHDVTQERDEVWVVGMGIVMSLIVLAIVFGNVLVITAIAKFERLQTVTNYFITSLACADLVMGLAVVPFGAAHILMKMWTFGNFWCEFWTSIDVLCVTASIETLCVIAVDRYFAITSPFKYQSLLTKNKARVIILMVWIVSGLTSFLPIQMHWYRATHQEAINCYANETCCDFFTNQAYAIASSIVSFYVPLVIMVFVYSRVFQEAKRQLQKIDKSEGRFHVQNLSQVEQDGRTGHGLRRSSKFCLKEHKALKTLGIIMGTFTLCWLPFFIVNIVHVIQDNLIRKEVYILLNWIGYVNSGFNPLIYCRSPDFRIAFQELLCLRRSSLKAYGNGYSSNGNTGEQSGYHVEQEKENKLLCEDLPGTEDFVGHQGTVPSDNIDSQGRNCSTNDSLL
Sequence of AP-2 complex subunit beta (Homo sapiens) (P63010 whole entry, looked up, the tested form may be a part, one chain of several): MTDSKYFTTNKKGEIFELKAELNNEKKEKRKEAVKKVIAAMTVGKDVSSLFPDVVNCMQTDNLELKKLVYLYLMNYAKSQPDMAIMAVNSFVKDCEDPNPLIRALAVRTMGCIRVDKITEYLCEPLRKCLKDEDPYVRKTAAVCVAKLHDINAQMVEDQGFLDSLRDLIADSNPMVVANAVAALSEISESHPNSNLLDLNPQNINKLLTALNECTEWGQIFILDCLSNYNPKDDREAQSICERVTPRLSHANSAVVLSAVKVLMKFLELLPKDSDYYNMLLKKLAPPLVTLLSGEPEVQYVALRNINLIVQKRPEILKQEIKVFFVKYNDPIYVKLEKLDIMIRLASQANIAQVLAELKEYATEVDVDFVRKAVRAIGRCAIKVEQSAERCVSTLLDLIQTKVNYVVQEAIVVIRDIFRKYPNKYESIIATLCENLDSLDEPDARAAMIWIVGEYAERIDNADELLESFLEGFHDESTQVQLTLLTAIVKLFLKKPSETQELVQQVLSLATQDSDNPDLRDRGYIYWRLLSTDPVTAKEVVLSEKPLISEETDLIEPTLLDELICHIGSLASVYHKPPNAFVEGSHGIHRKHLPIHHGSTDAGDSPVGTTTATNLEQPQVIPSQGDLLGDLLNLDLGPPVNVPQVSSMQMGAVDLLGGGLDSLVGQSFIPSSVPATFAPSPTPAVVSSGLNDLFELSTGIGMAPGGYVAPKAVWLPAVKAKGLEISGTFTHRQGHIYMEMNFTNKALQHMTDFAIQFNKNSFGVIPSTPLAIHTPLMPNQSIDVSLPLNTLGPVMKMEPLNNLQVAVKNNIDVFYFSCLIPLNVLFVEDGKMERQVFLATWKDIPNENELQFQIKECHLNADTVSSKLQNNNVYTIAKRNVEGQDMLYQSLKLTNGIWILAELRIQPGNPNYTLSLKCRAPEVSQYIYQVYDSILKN
Sequence of Integrin beta-1 (Homo sapiens) + Integrin alpha-4 (Homo sapiens) (P05556 whole entry, looked up): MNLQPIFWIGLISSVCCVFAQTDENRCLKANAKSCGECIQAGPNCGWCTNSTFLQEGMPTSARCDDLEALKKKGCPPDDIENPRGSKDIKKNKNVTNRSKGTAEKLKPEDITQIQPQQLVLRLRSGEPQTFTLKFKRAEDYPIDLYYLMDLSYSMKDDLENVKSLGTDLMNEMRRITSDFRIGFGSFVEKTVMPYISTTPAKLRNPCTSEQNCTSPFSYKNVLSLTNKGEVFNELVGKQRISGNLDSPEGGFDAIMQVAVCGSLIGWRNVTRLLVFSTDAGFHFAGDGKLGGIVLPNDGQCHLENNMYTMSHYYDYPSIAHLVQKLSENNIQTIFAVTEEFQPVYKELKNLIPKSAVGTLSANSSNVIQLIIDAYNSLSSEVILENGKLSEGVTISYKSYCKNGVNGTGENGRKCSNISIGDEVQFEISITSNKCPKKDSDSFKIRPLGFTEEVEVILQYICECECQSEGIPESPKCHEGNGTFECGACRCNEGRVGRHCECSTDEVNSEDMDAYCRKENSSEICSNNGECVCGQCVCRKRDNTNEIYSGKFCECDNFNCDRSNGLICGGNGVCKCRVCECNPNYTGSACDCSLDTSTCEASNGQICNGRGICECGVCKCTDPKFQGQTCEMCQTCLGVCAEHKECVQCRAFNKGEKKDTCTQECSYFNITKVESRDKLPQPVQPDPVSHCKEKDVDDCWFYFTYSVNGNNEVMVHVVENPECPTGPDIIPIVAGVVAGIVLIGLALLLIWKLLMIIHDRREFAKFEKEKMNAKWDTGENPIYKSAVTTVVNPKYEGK
Sequence of Integrin beta-1 (Homo sapiens) + Integrin alpha-4 (Homo sapiens) (P13612 whole entry, looked up): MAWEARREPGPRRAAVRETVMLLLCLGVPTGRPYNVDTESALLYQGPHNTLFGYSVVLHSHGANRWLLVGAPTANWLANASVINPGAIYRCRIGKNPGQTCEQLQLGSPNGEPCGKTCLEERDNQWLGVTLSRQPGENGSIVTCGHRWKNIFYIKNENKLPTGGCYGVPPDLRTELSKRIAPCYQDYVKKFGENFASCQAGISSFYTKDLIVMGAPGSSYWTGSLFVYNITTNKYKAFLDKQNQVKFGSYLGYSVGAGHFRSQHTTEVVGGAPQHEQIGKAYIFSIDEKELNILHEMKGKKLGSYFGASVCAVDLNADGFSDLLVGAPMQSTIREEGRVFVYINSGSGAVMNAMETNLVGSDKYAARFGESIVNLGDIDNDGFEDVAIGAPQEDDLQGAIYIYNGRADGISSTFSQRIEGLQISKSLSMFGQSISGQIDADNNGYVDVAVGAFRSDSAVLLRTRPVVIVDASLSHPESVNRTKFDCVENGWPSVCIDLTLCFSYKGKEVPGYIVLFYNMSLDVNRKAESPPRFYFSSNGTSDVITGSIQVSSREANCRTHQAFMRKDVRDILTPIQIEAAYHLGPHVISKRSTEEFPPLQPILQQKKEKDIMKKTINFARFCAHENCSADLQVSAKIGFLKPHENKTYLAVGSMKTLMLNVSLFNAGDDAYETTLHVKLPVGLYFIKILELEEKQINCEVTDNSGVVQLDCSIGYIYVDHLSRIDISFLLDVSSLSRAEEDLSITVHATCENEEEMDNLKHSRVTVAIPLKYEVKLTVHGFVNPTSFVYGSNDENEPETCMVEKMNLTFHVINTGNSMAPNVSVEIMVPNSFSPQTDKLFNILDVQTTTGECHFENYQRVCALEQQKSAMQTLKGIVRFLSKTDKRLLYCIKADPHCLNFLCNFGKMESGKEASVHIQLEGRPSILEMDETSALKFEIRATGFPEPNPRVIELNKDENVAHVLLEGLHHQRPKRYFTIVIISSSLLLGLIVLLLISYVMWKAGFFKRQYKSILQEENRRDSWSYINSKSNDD

OC(CCN1CCCCC1)(c1ccccc1)c1ccccc1
95.2%: GFP response relative to DMSO [7, 25]
active: percent response of DMSO control [3] 128%
97.2%: GFP response relative to DMSO [7, 24]
102%: GFP response vs DMSO [6, 23]
99%: GFP response vs DMSO [6, 22]
62.7%: double positive events [11]
85.8%: GFP response, % of DMSO [10, 23]
inactive: percent of DMSO control GFP [1] 92.8% | GFP response vs DMSO [2] 126% | GFP response vs DMSO [4] 86.9% | GFP response, % of DMSO [5] 91.9% | GFP response vs DMSO [6] 100% | GFP response relative to DMSO [7] 95% | GFP response vs DMSO [8] 100% | GFP response, % of DMSO [9] 96.3% | GFP response, % of DMSO [10] 96.5% | vesicle binding response [11] 152% | inhibition [12] 12.3% | superoxide response (% of plate) [13] 107% | aptamer binding inhibition [14] 2% | response [15] 1.89% | inhibition [16] 2.98% | response [17] 5.35% | binding (% of control) [18] 103% | efflux inhibition (fraction of control) [19] -0.24 | inhibition [20] 8% | differentiation response [21] -4.91%
96.5%: GFP response, % of DMSO [10, 22]

NS(=O)(=O)c1cc2c(cc1C(F)(F)F)NC(Cc1ccccc1)NS2(=O)=O (stereo unspecified)
active: GFP response vs DMSO [2] 140%
104%: GFP response, % of DMSO [10, 22] | GFP response, % of DMSO [10, 23]
97.1%: GFP response vs DMSO [6, 23]
96.5%: GFP response relative to DMSO [7, 24]
96%: GFP response vs DMSO [6, 22]
97.5%: GFP response relative to DMSO [7, 25]
inactive: percent of DMSO control GFP [1] 89.8% | percent response of DMSO control [3] 106% | GFP response vs DMSO [4] 82.5% | GFP response, % of DMSO [5] 90.8% | GFP response vs DMSO [6] 95% | GFP response relative to DMSO [7] 97.7% | GFP response vs DMSO [8] 97.5% | GFP response, % of DMSO [9] 101% | GFP response, % of DMSO [10] 102% | vesicle binding response [11] 176% | inhibition [12] 7.43% | superoxide response (% of plate) [13] 85% | aptamer binding inhibition [14] 7% | response [15] 1.02% | inhibition [16] 21.3% | response [17] -2.03% | binding (% of control) [18] 97.4% | efflux inhibition (fraction of control) [19] 0.05 | inhibition [20] 6% | differentiation response [21] -0.82%
64.3%: double positive events [11]
